Screening data deposited in PubChem by The Scripps Research Institute Molecular Screening Center.
In the library only some 2.3% were active in any assay of this set; here they are far more common.
CHO-K1 Ca PAM: M1 PAM counterscreen hit in parental CHO-K1 cells; activation, % at 3 µM; hit rate 0.02% among 360,000; ATP EC20, Fluo-8 calcium fluorescence; 0% at ATP EC20, 100% at ATP max; AID 602247;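 active means activation above the run cutoff, the mean activation of all test compounds plus 3 SD, cut at about 40% in these data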;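 further: peak over basal fluorescence ratio in a 140 s read after ATP addition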
M1 ag: agonists of human M1 muscarinic receptor. hit rate 0.33% among 360,000. CHO-K1 hM1, Fluo-8 calcium fluorescence, agonist mode; 0% DMSO, 100% acetylcholine EC100. activation, % at 3 µM. AID 588814. P11229;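 active means activation above the run's mean compound activation plus 3 SD, cut at about 16% in these data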;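 further: peak over basal fluorescence ratio within a 140 s kinetic read after compound addition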
Target sequence (P11229 whole entry, looked up): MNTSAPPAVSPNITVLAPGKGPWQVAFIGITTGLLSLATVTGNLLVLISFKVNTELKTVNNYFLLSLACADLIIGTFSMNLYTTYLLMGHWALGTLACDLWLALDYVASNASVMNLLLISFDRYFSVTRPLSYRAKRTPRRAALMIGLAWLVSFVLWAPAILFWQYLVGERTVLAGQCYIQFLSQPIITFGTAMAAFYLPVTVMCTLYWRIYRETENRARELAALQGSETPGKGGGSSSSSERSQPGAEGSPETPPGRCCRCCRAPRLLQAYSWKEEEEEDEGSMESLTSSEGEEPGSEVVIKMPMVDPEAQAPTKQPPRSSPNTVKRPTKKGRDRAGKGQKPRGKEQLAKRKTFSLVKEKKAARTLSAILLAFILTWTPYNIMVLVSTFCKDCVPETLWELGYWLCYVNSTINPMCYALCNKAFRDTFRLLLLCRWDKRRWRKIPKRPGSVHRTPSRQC
M1 ag parental: M1 agonist counterscreen hit in parental CHO-K1 cells; Fluo-8 calcium fluorescence; scaled to maximal ATP response, vehicle zero; activation, % at 3 µM; hit rate 0.48% among 360,000; in the data active means activation above about 15%;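 further: untransfected CHO-K1 host cells lacking M1 receptor as counterscreen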
CHO-K1 Ca antag: nonselective inhibitor or artifact in parental CHO-K1 cells; inhibition, % at 3 µM; AID 602250; ATP-induced calcium, Fluo-8 fluorescence; hit rate 0.6% among 360,000;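 active means inhibition above a per-plate cutoff, the plate's mean sample inhibition plus 3 SD, cut at about 24% in these data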;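 further: 0% = DMSO plus EC80 ATP and 100% = DMSO alone without ATP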
M1 antag: human CHRM1 antagonism | P11229 | inhibition, % at 3 µM | hit rate 1.3% among 360,000 | CHO-K1 hM1, Fluo-8 calcium fluorescence, ACh EC80 antagonist | AID 588852;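 active means percent inhibition above its own plate's cutoff, namely the mean of that plate's compound wells plus 3 SD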;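 further: peak over basal fluorescence ratio during 140 s after agonist addition; 0% = ACh EC80 plus DMSO and 100% = DMSO alone without agonist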
CHRM1 PAM: human CHRM1 positive allosteric modulation; activation, % at 3 µM; P11229; CHO-K1 hM1, Fluo-8 calcium fluorescence, ACh EC20; 0% = ACh EC20, 100% = maximal ACh; hit rate 0.088% among 360,000; in the data active means activation above about 19%, passing the limit was not always enough
* marks the source's active call; other numbers are inactive results.

SMILES	CHO-K1 Ca PAM	M1 ag	M1 ag parental	CHO-K1 Ca antag	M1 antag	CHRM1 PAM
CCC1CCCCN1CCCNC(=O)Cn1c2ccccc2c2nc(=O)cc(C)n21 (stereo unspecified)	3	-6	0	-14	-9	0
CC(=O)c1ccc(C(=O)N2CCC(n3nccc3NC(=O)C3CC3)CC2)cc1	2	-1	1	-5	-4	5
CC(C)C(=O)Nc1ccc(Br)cc1Cl	-13	-11	-2	56*	-3	1
Cc1nc2ccc(NC(=O)Cc3c(F)cccc3Cl)cc2s1	-5	-3	1	-1	-12	12
O=C(CSCc1cc(=O)n2ccsc2n1)Nc1ccccc1	7	-3	0	-7	6	-3
CCOC(=O)c1cn(Cc2ccccc2)c(C(=O)OC(C)(C)C)c1O	-19	15	44*	0	17	-21
O=C(Nc1ccccc1C(F)(F)F)N1CCN(c2ccccn2)CC1	2	-10	0	-6	-4	9
CCN1CCN(c2ccc(NC(=O)c3cccc(OCc4ccccc4)c3)cc2)CC1	17	-4	1	-1	81*	-21
COc1ccc(-n2c(COc3cccc4ccccc34)nnc2SC(C)C(=O)O)cc1 (stereo unspecified)	-6	-11	-1	32*	4	5
CN1/C(=C/c2cccc[n+]2CCO)Sc2ccccc21	9	-8	1	-7	-18	8
O=[N+]([O-])c1cc([N+](=O)[O-])c(Oc2c(Cl)cccc2Cl)cc1NN1CCCCC1	7	-4	1	-8	-4	3
COc1ccc(S(=O)(=O)NC(C)C)cc1C(=O)N1CCOCC1	-3	-4	1	7	1	6
CC1Cn2c(nnc2-c2ccc(F)cc2)S1 (stereo unspecified)	-3	0	0	26*	-5	7
O=C(/C=C/c1cn(-c2ccccc2)nc1-c1ccccc1)Nc1ccc(C(=O)O)cc1	2	-5	0	-3	98*	-21
COc1cc(OC)c(C2=NOC(C(=O)Nc3ccc4c(c3)OCO4)C2)cc1Cl (stereo unspecified)	2	-3	18*	0	5	-2
c1ccc(-c2nnc(N3CCN(c4ccccc4)CC3)nc2-c2ccccc2)cc1	6	-2	0	2	-17	14
COC(=O)[C@]1(CC(C)C)N[C@H](c2ccc(-c3ccc(F)cc3)c(OC)c2)[C@@H]2C(=O)N(C)C(=O)[C@@H]21	4	-1	0	-10	-15	13
Cc1cc(NC(=O)COC(=O)C2CC(=O)N(c3ccc(C)c(Cl)c3)C2)no1 (stereo unspecified)	4	-4	3	-9	0	1
Nc1nc(CN2CCCCCC2)nc(Nc2ccccc2)n1	4	-4	0	-12	-10	7
CC1(c2ccc3ccccc3c2)NC(=O)N(CC(=O)N2CCN(c3ccccc3O)CC2)C1=O (stereo unspecified)	-7	0	3	-5	-10	9
O=C(c1cc(Br)c(Br)s1)N1CCN(c2ccccn2)CC1	-8	-5	3	6	39*	-15
CN(CCO)c1ccc(C=NNc2ccc([N+](=O)[O-])cc2S(=O)(=O)Nc2ccccc2C(=O)O)cc1	-8	1	1	-1	-1	-2
COc1ccccc1C(CNC(=O)C(C)Oc1ccc(Br)cc1)N1CCCC1 (stereo unspecified)	11	-6	1	-2	31*	-22
COc1cc(/C=C(\NC(=O)c2ccccc2)C(=O)NC(C(=O)O)c2ccccc2)cc(OC)c1OC (stereo unspecified)	11	-2	0	0	-13	5
S=c1[nH]nc(CN2CCCC2)n1Cc1ccccc1	-13	-7	-1	34*	44*	-23
O=S(=O)(c1ccc(Cl)c(Cl)c1)c1snnc1-c1ccccc1	6	-4	1	-12	75*	-21
COc1cccc(NC(=O)Nc2ccncc2)c1	10	-2	1	-1	-2	5
Cc1cc(C)c2c(CN3CCCC3)cc(=O)oc2c1	-8	0	-1	30*	-1	15
CCOC(=S)SCC(=O)Nc1nc(-c2ccc(Br)cc2)cs1	11	-4	2	-5	32*	4
